JMJD2A Tudor = qHTS Assay for Inhibitors of JMJD2A-Tudor Domain | Lysine-specific demethylase 4A (Homo sapiens), O75164 | AID 504339, 2011 | Potency, µM (highest dose often 114 µM), inactives show at the highest dose activity change, negative = inhibition, actives largely listed as inhibitors | AlphaScreen JMJD2A-Tudor / H3K4me3 peptide binding | actives 4.4% (n = 390,000); further: on the % scale 0 is the no-effect control and ±100 the full control effect; nearly all actives have a fitted effect of over 50% in size
HP1b chromo inh = HTS for Inhibitors of HP1-beta Chromodomain Interactions with Methylated Histone Tails | AlphaScreen HP1-beta / biotin-H3K9me3 peptide binding | Potency, µM (top dose mostly 114 µM), without a hit: at the top dose activity change, negative = inhibition, most hits filed as inhibitors | actives 0.56% (n = 390,000) | AID 540317, 2011; further: nearly all actives have a fitted effect of over 70% in size
Target sequence (P83916 whole entry, looked up): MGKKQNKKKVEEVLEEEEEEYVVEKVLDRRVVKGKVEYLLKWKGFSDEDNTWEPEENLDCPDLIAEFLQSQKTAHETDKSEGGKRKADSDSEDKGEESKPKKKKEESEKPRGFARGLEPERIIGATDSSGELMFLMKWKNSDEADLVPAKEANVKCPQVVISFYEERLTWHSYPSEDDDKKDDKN
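Compound inhibition of the preformed complex between 50 nM HP1-beta and 50 nM biotinylated H3K9me3 peptide was read by AlphaScreen. Buffer was PBS pH 7.4 with 0.01% Tween-20. Incubations ran 30 min at room temperature, with 10 ug/mL donor/acceptor beads.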
BAZ2B block = qHTS Assay for Inhibitors of BAZ2B. Potency, µM (series often up to 114 µM), inactives show top-dose activity change, negative = inhibition, usual class: inhibitors. AID 504333, 2011. AlphaScreen BAZ2B-H3K14Ac peptide displacement. actives 4.4% (n = 360,000); further: on the % scale 0 is the no-effect control and ±100 the full control effect; nearly all actives have a fitted effect of over 60% in size
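AlphaScreen displacement of biotin-H3(5-23)K14Ac peptide (50 nM final) from BAZ2B (50 nM final) in PBS pH 7.4, 0.01% Tween-20; complex preformed 30 min RT, then compounds (top 110 uM) 30 min RT, beads 20 min dark.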
L3MBTL1 block = qHTS Assay for the Inhibitors of L3MBTL1; Lethal(3)malignant brain tumor-like protein 1 (Homo sapiens), Q9Y468; AlphaScreen L3MBTL1–H3K9me1 peptide binding; Potency, µM (titrated, usually from 57.1 µM), for inactives: top-dose activity, negative = inhibition, hits mostly inhibitors; actives 0.66% (n = 230,000); AID 485360, 2010; further: on the % scale 0 is the no-effect control and ±100 the full control effect; nearly all actives have a fitted effect of over 60% in size
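Read-out is AlphaScreen signal from streptavidin donor and nickel chelate acceptor beads (10 ug/mL final each) bridging L3MBTL1 (50 nM) and biotinylated K9-monomethylated H3(1-15) peptide (75 nM), after 30 min compound exposure at room temperature.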
G9a inh = qHTS Assay for Inhibitors of Histone Lysine Methyltransferase G9a; G9a H3K9 monomethylation, AlphaScreen, 2 h; Potency, µM (series often up to 102 µM), inactives show at the highest dose activity, negative = inhibition, most hits filed as inhibitors; Histone-lysine N-methyltransferase EHMT2 (Homo sapiens), Q96KQ7; actives 8.8% (n = 350,000); further: on the % scale 0 is the no-effect control and ±100 the full control effect; nearly all actives have a fitted effect of over 75% in size
Target sequence (Q96KQ7 913-1193 limits assumed): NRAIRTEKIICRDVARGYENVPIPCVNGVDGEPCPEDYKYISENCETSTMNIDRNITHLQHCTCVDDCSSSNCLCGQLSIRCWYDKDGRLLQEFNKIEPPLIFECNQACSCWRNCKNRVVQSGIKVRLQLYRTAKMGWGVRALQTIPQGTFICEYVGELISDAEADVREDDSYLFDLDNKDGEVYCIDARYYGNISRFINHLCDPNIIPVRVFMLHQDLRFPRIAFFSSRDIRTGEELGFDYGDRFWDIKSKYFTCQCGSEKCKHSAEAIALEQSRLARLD
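Readings reflect AlphaScreen signal from monomethyl-H3K9 antibody detection. HMT at 20 nM; substrate b-H3K9 500 nM; cofactor SAM 20 uM; 2 h RT reaction; compounds tested as titrations in qHTS with 15 min preincubation.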
Sfp inh = qHTS Assay for Inhibitors of Bacillus subtilis Sfp phosphopantetheinyl transferase (PPTase) | 4'-phosphopantetheinyl transferase ffp (Bacillus subtilis), Q9F4F7 | Biochemical Sfp PPTase activity, qHTS | Potency, µM, inactives show largest response in the series, negative = inhibition, most hits filed as inhibitors | actives 3.5% (n = 310,000);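 further: the enzyme is Sfp with the accession as filed and its product quenches rhodamine fluorescence; 0% = enzyme reaction without inhibitor and -100% = no enzyme wells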
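Compounds were incubated with enzyme (final 15 nM) for 15 min at room temperature before substrate addition started the reaction. Fluorescence at 525 nm excitation, 598 nm emission was recorded immediately and after 30 minutes.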
Starred values were filed as active, the others as inactive; ? = inconclusive; nt = no result given; [ ] = another dose, or the depositor's remark. Compounds with a hit are over-represented: about 12% of the library has one in this group of screens. The call rests on the fitted dose curve; in most records, active means well fitted curve in the direction sought with a large enough effect; inconclusive means small, poorly fitted or top-dose-only effect, or another doubt; inactive means no such curve, though single readings can be large; an effect the other way counts as inactive or inconclusive. Potency means the concentration at half of the fitted maximal effect.

SMILES	JMJD2A Tudor	HP1b chromo inh	BAZ2B block	L3MBTL1 block	G9a inh	Sfp inh
Cc1ccc(CNc2oc(-c3ccc(COc4ccc(C)cc4)o3)nc2C#N)cc1	-34%	-9%	?	nt	?	nt
COc1ccc(CNC(=O)CCc2c(C)nn(-c3ccc(N4CCCC4)nn3)c2C)c(OC)c1	-15%	29%	-36%	nt	8%[59 µM]	nt
CCCCc1nnc(NC(=O)CN2C(=O)c3ccccc3C2=O)s1	-1%	19%	-37%	-3%[11.4 µM]	-34%	-8%
CSc1nc2c(c(=O)[nH]c(=O)n2C)n1Cc1ccc(Cl)cc1	-22%	?	-11%	-4%[2.29 µM]	25%[0.501 µM]	20µM*
CN(C)c1ccc(N/C=C/C(=O)c2ccc(F)cc2)cc1	?	-1%	?	-20%	2.5µM*	?
Cc1cc(SCC(=O)Nc2cccc(S(=O)(=O)N3CCOCC3)c2)nc2ccccc12	-13%	33%	-22%	-1%	40µM*	-22%
CCOc1cc(C(=O)NCCc2sc(-c3ccc(F)cc3)nc2C)cc(OCC)c1OCC	-23%	5%[57 µM]	-9%	nt	20%[59 µM]	nt
CCN(CC)CCSc1nc2c([nH]1)c(=S)n(C)c(=O)n2C	18µM*	24%	nt	nt	nt	nt
COc1cc(/C=N/n2c(-c3ccccc3)n[nH]c2=S)cc(OC)c1OC	5µM*	?	-5%	-6%	nt	-11%
CCOc1ccc(Nc2nc(Cc3nnc(SCC(=O)NC4CCCCC4)n3C)cs2)cc1	56µM*	-1%	50µM*	nt	-8%[12.7 µM]	-8%
COc1ccc(S(=O)(=O)Nc2cccc3cccnc23)c([N+](=O)[O-])c1	?	27%	nt	nt	nt	nt
C=CCc1ccc(OCCCN2CCCC(C)C2)c(OC)c1 (stereo unspecified)	3.5µM*	-25%	79µM*	nt	7.1µM*	?
CC(C)(C)C(=O)[C@@H]1[C@@H]2C(=O)N(c3ccc4c(c3)OCCO4)C(=O)[C@@H]2C2c3ccccc3C=CN21 (stereo partly specified)	?	?	?	-2%	8.9µM*	-15%
O=C(CCN1C(=O)C2CC=C(Cl)CC2C1=O)NCc1ccccc1 (stereo unspecified)	-2%	27%	-5%	-4%	18µM*	4%
CN(CC(=O)Nc1cccc(F)c1)C(=O)Cn1c(=O)cnc2ccccc21	-11%	22%	-2%	6%	?	nt
CCOC(=O)C1CCN(C(=O)CN2c3ccc(C(C)C)cc3-c3ccccc3S2(=O)=O)CC1	-26%	27%	-12%	nt	-9%[59 µM]	nt
COCCNC(=O)c1onc(CSc2ccc(Cl)cc2)c1C(=O)O	-10%	34%	-32%	6%	0%[0.501 µM]	12%
CC(=O)c1ccc(NC(=O)C2=CC(c3ccc4c(c3)OCO4)=NS(=O)(=O)N2C)cc1	18%	43%	-27%	nt	-3%[59 µM]	12%
O=C(Nc1ccc(Br)cn1)c1coc(=O)c(Br)c1	-7%	13%	?	nt	50µM*	3%
O=S(c1ccccc1O)S(=O)c1ccccc1O (stereo unspecified)	0.79µM*	3.5µM*	nt	nt	nt	nt
CC(=O)c1c(C)[nH]c(C(=O)NC2=NCCS2)c1C	-7%[57.1 µM]	32%	50µM*	-4%	13%[12.7 µM]	15%
OCCN(C=NC1=NN(c2cccc(C(F)(F)F)c2)CC1)CCO	?	-9%	-8%	-4%	nt	-12%
COc1cccc(C(=O)Nc2c3c(nn2-c2ccc(Cl)cc2)CS(=O)(=O)C3)c1	-21%	19%	0%	nt	-18%[59 µM]	nt
Cc1ccc2c(CN3CCN(CCO)CC3)cc(=O)oc2c1C	-16%	20%	7%	nt	-4%[59 µM]	20%
COc1ccc(C(=O)Nc2c(O)ccc3ccccc23)cc1	79µM*	?	nt	nt	nt	nt
SMILES	JMJD2A Tudor	HP1b chromo inh	BAZ2B block	L3MBTL1 block	G9a inh	Sfp inh
O=C(NCc1ccccn1)C1CCC(=O)N1C1CCCC1 (stereo unspecified)	79µM*	20%	nt	nt	nt	nt
CC1=CC(=O)C2=C(C)C[C@@H]3OC(=O)[C@@H](C)[C@H]3C=C12	nt	nt	nt	nt	nt	1%
Nc1nc(SCC(=O)N2N=C3/C(=C/c4ccco4)CCCC3C2c2ccco2)n[nH]1 (stereo unspecified)	-33%	-8%	50µM*	nt	?	-12%
COc1ccc(/C=C/C2=CC(C)(C)NC(=S)N2)cc1	-8%[57.1 µM]	14%	-14%	nt	8.9µM*	6%
Cc1ccc2onc(CC(=O)N3CCN(c4cc(Cl)ccc4C)CC3)c2c1	-12%	37%	?	nt	?	nt
CS(=O)(=O)c1ccccc1C(=O)N1CCN(S(=O)(=O)c2ccc(C3CCCCC3)cc2)CC1	-32%	7%	-32%	-14%	50µM*	nt
COc1ccc(Cc2nnc(NC(=O)c3c(-c4ccccc4)noc3C)s2)cc1	-26%	30%	?	nt	?	11%
COc1ccc(NS(=O)(=O)c2cc3c(cc2C)N(C)CCO3)c(OC)c1	?	-10%	50µM*	-12%	?	-8%
O=C(Nc1ccccc1)N1CCCC2(CCN(C(=O)c3ccco3)CC2)C1	nt	nt	nt	nt	9%[12.7 µM]	15%
COC(=O)c1cc2sc(C)cc2n1CC(=O)Nc1ccc(C)cc1Cl	-19%	19%	1%	nt	10%[59 µM]	nt
COc1cc(OC)c(NC(=O)c2ccc(-n3cnc4cccnc43)cc2)cc1Cl	-19%	1%	-11%	nt	-28%[59 µM]	nt
CCN(CC)S(=O)(=O)c1ccc(NC(=O)Cc2cccs2)cc1	-23%[11.4 µM]	?	71µM*	nt	-7%[59 µM]	4%
CCN(CC)C(=O)C1=C(C)Nc2nc3ccccc3n2C1c1ccc(Br)cc1 (stereo unspecified)	-5%	35%	-3%	nt	-29%[59 µM]	nt
CCOc1ccccc1CNC(=O)c1cc(-c2ccc(Cl)s2)nc2ccccc12	-5%	12%	1%	nt	-2%[59 µM]	nt
CCOc1ccc(OCCOCCNCCOC)cc1	10µM*	6%	-32%	6%	?	-1%
O=C(NCc1ccncc1)C(=O)Nc1ccc2c(c1)OCO2	-11%	78%	?	-3%	?	11%
CCOC(=O)C1CCN(c2c(C(=O)c3ccc(C)cc3)cnc3ccc(F)cc23)CC1	-33%	9%	-24%	nt	-24%[59 µM]	nt
COCc1cc(C)nc(OCC(=O)N/N=C/c2ccc(O)cc2O)c1C#N	-34%	44%	40µM*	nt	28%	26%
